# Test results from PubChem BioAssay (Tox21).
# A number with no mark means an inactive call. Records with an inconclusive call do not appear. Where a call stands in place of a potency, no number is given. Active and inactive are the calls of the source. Unless noted, the call rests on the fitted dose curve.
# Legend:
# [1] = Nuclear factor erythroid 2-related factor 2/antioxidant responsive element (Nrf2/ARE) small molecule agonists: qHTS cell viability counter screen in human keratinocytes (AID 1919968; active means well fitted curve in the direction sought with a large enough effect in the repeat runs; an effect the other way counts as inactive or inconclusive; further: nearly all actives have a fitted effect of over 55% in size; further: potency means the concentration at half of the fitted maximal effect)
# In short: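 KeratinoSens cells (HaCaT keratinocytes stably carrying an ARE-luciferase reporter) were seeded at 1,500 cells/well and rested 5 h at 37 C/5% CO2. They were then exposed to compounds in DMSO for 23 h. Viability was read by CellTiter-Fluor fluorescence after 1 h.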
# [2] = Nuclear factor erythroid 2-related factor 2/antioxidant responsive element (Nrf2/ARE) small molecule agonists: luciferase reporter gene qHTS assay in human keratinocytes (AID 1919969); further: nearly all actives have a fitted effect of over 35% in size; further: potency means the concentration at half of the fitted maximal effect
# [3] = target: Gonadotropin-releasing hormone receptor (Homo sapiens) (UniProt P30968); assay: Human gonadotropin-releasing hormone receptor (GnRHR) small molecule agonists, calcium flux assay in GnRHR-HEK293 cells (AID 1920063); further: nearly all actives have a fitted effect of over 35% in size
# Chain of Gonadotropin-releasing hormone receptor (Homo sapiens) (P30968 whole entry, looked up): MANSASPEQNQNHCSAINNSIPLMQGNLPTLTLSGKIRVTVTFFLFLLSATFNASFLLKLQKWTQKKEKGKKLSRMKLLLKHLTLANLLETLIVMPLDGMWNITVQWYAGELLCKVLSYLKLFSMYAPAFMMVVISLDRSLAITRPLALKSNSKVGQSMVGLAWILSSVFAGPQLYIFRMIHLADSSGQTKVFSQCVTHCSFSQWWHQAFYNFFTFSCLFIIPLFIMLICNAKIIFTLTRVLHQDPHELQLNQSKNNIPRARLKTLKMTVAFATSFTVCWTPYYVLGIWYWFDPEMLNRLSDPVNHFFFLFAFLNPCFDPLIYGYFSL
# In short: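 HEK293 cells stably expressing human GnRHR were plated 18 h at 37 °C, loaded with calcium dye 1 h at 37 °C, then given compound in agonist mode; fluorescence (Ex/Em 480/540) read kinetically for 3 min at 1 s intervals.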
# [4] = target: KiSS-1 receptor (Homo sapiens) (UniProt Q969F8); assay: Human kisspeptin (KISS1R) small molecule agonists, calcium flux assay in KISS1R-HEK293 cells (AID 1920064; active means well fitted curve in the direction sought with a large enough effect in the repeat runs; an effect the other way counts as inactive or inconclusive)
# Chain of KiSS-1 receptor (Homo sapiens) (Q969F8 whole entry, looked up): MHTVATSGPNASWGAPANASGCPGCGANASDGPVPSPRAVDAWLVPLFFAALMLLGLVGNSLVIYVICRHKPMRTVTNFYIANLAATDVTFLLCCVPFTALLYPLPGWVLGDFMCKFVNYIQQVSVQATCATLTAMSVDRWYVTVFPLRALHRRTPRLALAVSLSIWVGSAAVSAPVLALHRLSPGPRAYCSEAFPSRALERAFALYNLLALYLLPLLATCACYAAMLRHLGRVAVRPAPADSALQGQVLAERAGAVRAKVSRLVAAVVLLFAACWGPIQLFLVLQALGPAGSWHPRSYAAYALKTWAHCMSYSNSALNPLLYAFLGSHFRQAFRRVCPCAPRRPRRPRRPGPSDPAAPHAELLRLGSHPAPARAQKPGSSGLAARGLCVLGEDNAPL
# In short: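 HEK293 cells stably expressing human KISS1R were plated 18 h at 37 °C, loaded with calcium dye for 1 h at 37 °C, then given compound by pin tool. Fluorescence (Ex/Em 480/540) was read kinetically for 3 min.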
# [5] = G protein-coupled receptor (GPCR) small molecule agonists, calcium flux assay: HEK293 wild type cell line counter screen (AID 1920065)
# In short: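 Cells were plated and cultured 18 h at 37 C/5% CO2, then loaded with calcium dye for 1 h at 37 C. Compounds in DMSO were pin-transferred in agonist mode, and fluorescence (Ex/Em 480/540) was read kinetically for 3 min at 1 s intervals.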
# [6] = p53 small molecule agonists, cell-based qHTS assay with rat liver microsomes: qHTS cell viability counter screen (AID 1963580); further: nearly all actives have a fitted effect of over 45% in size
# In short: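 p53RE-bla HCT-116 cells were exposed 16 h at 37 C to compounds with rat liver microsomes (0.5 mg/mL) and NADPH (0.5 mg/mL). Viability was measured in the same wells as ATP content by CellTiter-Glo luminescence.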
# [7] = p53 small molecule agonists, cell-based qHTS assay: qHTS cell viability counter screen (AID 1963581); further: nearly all actives have a fitted effect of over 45% in size
# In short: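 p53RE-bla HCT-116 cells were exposed to compounds for 16 h at 37 C; after the beta-lactamase FRET read in the same wells, CellTiter-Glo was added and luminescence (intracellular ATP) read after 30 min at room temperature.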
# [8] = target: 5-hydroxytryptamine receptor 2A (Homo sapiens) (UniProt P28223); assay: 5-hydroxytryptamine receptor 2A (HTR2A) small molecule antagonists, cell-based qHTS assay (AID 1963586); further: nearly all actives have a fitted effect of over 45% in size
# Chain of 5-hydroxytryptamine receptor 2A (Homo sapiens) (P28223 whole entry, looked up): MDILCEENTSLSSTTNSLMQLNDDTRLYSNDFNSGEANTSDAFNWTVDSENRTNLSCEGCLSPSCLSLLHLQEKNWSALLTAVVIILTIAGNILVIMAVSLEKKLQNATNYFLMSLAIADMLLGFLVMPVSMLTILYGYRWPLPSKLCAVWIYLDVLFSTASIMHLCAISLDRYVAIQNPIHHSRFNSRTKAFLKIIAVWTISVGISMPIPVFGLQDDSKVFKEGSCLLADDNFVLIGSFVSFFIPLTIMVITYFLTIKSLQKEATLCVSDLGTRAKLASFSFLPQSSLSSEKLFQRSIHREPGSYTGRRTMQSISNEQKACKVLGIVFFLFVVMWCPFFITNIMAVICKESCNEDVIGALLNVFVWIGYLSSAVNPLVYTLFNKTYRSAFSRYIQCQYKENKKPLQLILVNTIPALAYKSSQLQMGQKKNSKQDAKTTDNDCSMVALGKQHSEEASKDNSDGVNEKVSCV
# In short: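 Antagonist-mode intracellular calcium assay: DOI (4 nM) added after 5 min compound pre-incubation at room temperature to dye-loaded HTR2A-CHO cells. Fluorescence followed for 3 min, sampled every second.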
# [9] = target: 5-hydroxytryptamine receptor 2A (Homo sapiens) (UniProt P28223); assay: 5-hydroxytryptamine receptor 2A (HTR2A) small molecule agonists, cell-based qHTS assay (AID 1963587); further: nearly all actives have a fitted effect of over 30% in size
# In short: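 CHO cells stably expressing human HTR2A, plated 18 h, loaded with calcium dye 1 h at 37 C. Agonist mode: compounds added and intracellular calcium fluorescence recorded kinetically for 2 min at 1 sec intervals.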
# [10] = target: Muscarinic acetylcholine receptor M1 (Homo sapiens) (UniProt P11229); assay: Cholinergic receptor muscarinic 1 (CHRM1) small molecule antagonists, cell-based qHTS assay (AID 1963588); further: nearly all actives have a fitted effect of over 40% in size
# Chain of Muscarinic acetylcholine receptor M1 (Homo sapiens) (P11229 whole entry, looked up): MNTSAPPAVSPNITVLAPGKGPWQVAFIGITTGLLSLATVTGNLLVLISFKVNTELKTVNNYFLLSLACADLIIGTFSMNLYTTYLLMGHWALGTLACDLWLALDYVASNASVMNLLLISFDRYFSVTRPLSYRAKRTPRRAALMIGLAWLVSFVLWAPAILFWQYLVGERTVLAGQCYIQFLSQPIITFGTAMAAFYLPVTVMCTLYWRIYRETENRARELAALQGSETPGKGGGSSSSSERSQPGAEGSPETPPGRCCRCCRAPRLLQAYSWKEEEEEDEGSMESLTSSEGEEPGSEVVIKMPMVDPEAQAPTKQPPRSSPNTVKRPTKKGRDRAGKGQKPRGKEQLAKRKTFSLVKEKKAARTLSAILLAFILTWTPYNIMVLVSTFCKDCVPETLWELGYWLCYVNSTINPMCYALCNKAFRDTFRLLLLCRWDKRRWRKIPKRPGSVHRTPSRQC
# In short: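 CHRM1-CHO calcium-flux assay, antagonist mode. Cells were seeded 18 h, dye-loaded 1 h at 37 C and given compound for 5 min at RT, then acetylcholine was added at 50nM. FDSS fluorescence was read 3 min; 15 concentrations, three runs.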
# [11] = target: Muscarinic acetylcholine receptor M1 (Homo sapiens) (UniProt P11229); assay: Cholinergic receptor muscarinic 1 (CHRM1) small molecule agonists, cell-based qHTS assay (AID 1963589); further: nearly all actives have a fitted effect of over 35% in size
# In short: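 CHO cells stably expressing human CHRM1, seeded 18 h at 37 C/5% CO2, dye-loaded 1 h at 37 C, then given compound in agonist mode; intracellular calcium fluorescence read kinetically at 1 s intervals. Fifteen concentrations, three independent runs.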
# [12] = cAMP Responsive Elements (CRE) small molecule agonists, cell-based qHTS assay (AID 1963590)
# In short: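 CRE-bla HEK 293T cells in DMEM with 10% dialyzed FBS, NEAA, pyruvate and 25 mM HEPES were plated 18 h at 37 C/5% CO2, then exposed to compounds in DMSO for 3 h before LiveBLAzer B/G FRET substrate addition.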
# [13] = target: Beta-2 adrenergic receptor (Homo sapiens) (UniProt P07550); assay: Adrenergic beta2 receptor (ADRB2) small molecule antagonists, cell-based qHTS assay (AID 1963592); further: nearly all actives have a fitted effect of over 50% in size; further: potency means the concentration at half of the fitted maximal effect
# Chain of Beta-2 adrenergic receptor (Homo sapiens) (P07550 whole entry, looked up): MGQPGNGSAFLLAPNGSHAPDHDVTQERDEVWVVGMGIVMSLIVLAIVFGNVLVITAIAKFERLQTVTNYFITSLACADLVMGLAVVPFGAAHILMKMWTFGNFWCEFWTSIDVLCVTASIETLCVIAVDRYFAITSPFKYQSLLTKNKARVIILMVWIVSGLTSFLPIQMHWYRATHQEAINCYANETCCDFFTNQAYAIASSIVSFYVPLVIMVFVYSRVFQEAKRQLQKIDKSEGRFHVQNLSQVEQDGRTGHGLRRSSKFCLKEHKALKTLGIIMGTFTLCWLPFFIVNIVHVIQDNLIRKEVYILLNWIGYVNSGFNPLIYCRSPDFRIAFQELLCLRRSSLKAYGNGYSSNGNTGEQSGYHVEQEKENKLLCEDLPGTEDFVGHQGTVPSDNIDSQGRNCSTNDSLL
# In short: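 Cells (CHO, stable ADRB2 overexpression) incubated 18-20hr at 37C; compounds added from DMSO; agonist mix (1nM isoproterenol, 100uM IBMX, 25uM Ro-20-1724) added; 0.5hr RT; d2-cAMP and anti-cAMP-cryptate added; 1hr RT; 665/615 nm read.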
# [14] = target: Beta-2 adrenergic receptor (Homo sapiens) (UniProt P07550); assay: Adrenergic beta2 receptor (ADRB2) small molecule agonists, cell-based qHTS assay (AID 1963593);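 further: CHO cells stably overexpressing human ADRB2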
# In short: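 CHO cells stably over-expressing ADRB2 were plated overnight at 37C, then dosed with compounds plus a stimulation mix containing 100uM IBMX and 25uM Ro-20-1724 for 0.5hr at room temperature. cAMP was measured by HTRF competition, 1hr.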
# [15] = target: D(2) dopamine receptor (Homo sapiens) (UniProt P14416); assay: Dopamine D2 receptor (DRD2) small molecule agonists, cell-based qHTS assay (AID 1963594); further: nearly all actives have a fitted effect of over 35% in size
# Chain of D(2) dopamine receptor (Homo sapiens) (P14416 whole entry, looked up): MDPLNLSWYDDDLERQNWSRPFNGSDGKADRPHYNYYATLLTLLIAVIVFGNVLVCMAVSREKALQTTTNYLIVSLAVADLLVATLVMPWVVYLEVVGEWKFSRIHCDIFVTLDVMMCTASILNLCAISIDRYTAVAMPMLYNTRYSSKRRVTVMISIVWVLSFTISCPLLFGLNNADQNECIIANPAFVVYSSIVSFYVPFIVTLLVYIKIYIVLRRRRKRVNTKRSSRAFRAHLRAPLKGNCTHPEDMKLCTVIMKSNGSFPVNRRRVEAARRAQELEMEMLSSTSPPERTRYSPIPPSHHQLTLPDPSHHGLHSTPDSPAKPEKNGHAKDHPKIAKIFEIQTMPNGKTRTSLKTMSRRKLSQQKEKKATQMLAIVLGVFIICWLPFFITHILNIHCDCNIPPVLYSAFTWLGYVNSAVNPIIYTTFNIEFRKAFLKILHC
# In short: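 HEK293 cells stably expressing human DRD2, pre-treated with PDE inhibitor Ro20-1724 (0.1 mM final) and compound 10 min at room temperature, then stimulated with NKH477 (200nM […]) for 30 min. cAMP read by HTRF (665/620 nm).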
# [16] = target: D(2) dopamine receptor (Homo sapiens) (UniProt P14416); assay: Dopamine D2 receptor (DRD2) small molecule antagonists, cell-based qHTS assay (AID 1963595; active means well fitted inhibition curve with a large enough effect in the signal ratio in the repeat runs, with a control signal flat; the % refers to the signal ratio; further: potency means the concentration at half of the fitted maximal effect)
# In short: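 HTRF cAMP read-out at 665 and 620 nm emission (340 nm excitation). Antagonist mode: compounds were tested against 12 nM quinpirole in DRD2-HEK293 cells, with 200 nM NKH477 raising cAMP and 0.1 mM Ro20-1724 blocking its breakdown.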
# [17] = cAMP Responsive Elements (CRE) small molecule antagonists, cell-based qHTS assay (AID 1963591; active means well fitted inhibition curve with a large enough effect in the signal ratio in the repeat runs, not every such curve was filed as active; the % refers to the signal ratio)
# In short: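 CRE-bla HEK293T cells were plated 18 h at 37 °C/5% CO2, pinned with compound in DMSO, then stimulated with NKH477 at 0.25 uM final for 3 h. LiveBLAzer B/G FRET substrate was added and plates incubated 2 h at room temperature.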
# [18] = p53 small molecule agonists, cell-based qHTS assay with human liver microsomes: qHTS cell viability counter screen (AID 1963579); further: nearly all actives have a fitted effect of over 45% in size
# In short: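 In this multiplexed counter screen, the reporter plates were subsequently treated with CellTiter-Glo so that cell viability, reflected by luminescence, could be recorded for p53RE-bla cells dosed 16 h with compounds under microsomal activation (HLM and NADPH).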
# [19] = p53 small molecule agonists, cell-based qHTS assay (AID 1963582; active means well fitted activation curve with a large enough effect in the signal ratio in the repeat runs, not every such curve was filed as active; the % refers to the signal ratio)
# In short: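 p53RE-bla beta-lactamase reporter cells rested 5 h at 37 C/5% CO2, then received compounds in DMSO by pin transfer and were incubated 16 h at 37 C. LiveBLAzer B/G FRET substrate was loaded for 2 h at room temperature before fluorescence reading.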
SMILES,Potency [1],Potency [2],Potency [3],Potency [4],Potency [5],Potency [6],Potency [7],Potency [8],Potency [9],Potency [10],Potency [11],Potency [12],Potency [13],Potency [14],Potency [15],Potency [16],Potency [17],Potency [18],Potency [19]
O=C(Cl)c1c(Cl)cccc1Cl,inactive,inactive,inactive,inactive,inactive,inactive,inactive,inactive,inactive,inactive,inactive,inactive,inactive,inactive,inactive,inactive,–,–,–
CCOC(=O)C1=NN(c2ccccc2)C(=O)C1,inactive,inactive,inactive,inactive,inactive,inactive,inactive,inactive,inactive,–,inactive,inactive,inactive,–,inactive,inactive,inactive,–,–
CN1CCC(=C2c3ccccc3Sc3ccccc32)CC1,inactive,inactive,inactive,inactive,inactive,inactive,inactive,–,inactive,–,–,inactive,–,–,inactive,0.75 µM (active),–,–,–
Cc1ncc([N+](=O)[O-])n1CC(O)CCl (stereo unspecified),inactive,inactive,inactive,inactive,inactive,inactive,inactive,inactive,inactive,inactive,inactive,inactive,inactive,–,inactive,inactive,inactive,–,–
C1CCC2(CCCCO2)OC1,inactive,inactive,inactive,inactive,inactive,inactive,inactive,inactive,inactive,inactive,inactive,inactive,inactive,inactive,inactive,inactive,inactive,–,–
CCCOC(OCCC)OCCC,inactive,inactive,inactive,inactive,inactive,inactive,inactive,inactive,inactive,inactive,inactive,inactive,inactive,inactive,inactive,inactive,inactive,–,–
CN(C)CCCO[C@@H]1[C@H]2OC(C)(C)O[C@H]2O[C@@H]1C(O)CO (stereo partly specified),inactive,inactive,inactive,inactive,inactive,inactive,–,inactive,inactive,inactive,inactive,inactive,inactive,inactive,–,inactive,–,–,–
CC(C)OC(=O)c1cc(C(=O)OC(C)C)cc([N+](=O)[O-])c1,inactive,inactive,inactive,inactive,inactive,inactive,–,inactive,inactive,inactive,inactive,–,62.6 µM (active),–,inactive,inactive,–,–,–
Nc1ccccc1Nc1ccccc1,48.7 µM (active),21.8 µM (active),inactive,inactive,inactive,inactive,–,inactive,inactive,inactive,inactive,–,–,–,inactive,inactive,inactive,–,–
Cc1ccc(NC=O)c(C)c1,inactive,inactive,inactive,inactive,inactive,inactive,inactive,inactive,inactive,inactive,inactive,inactive,inactive,inactive,inactive,inactive,–,–,–
Nc1ccc(Oc2ccc(N)c(N)c2)cc1,inactive,6.11 µM (active),inactive,inactive,inactive,inactive,–,inactive,inactive,inactive,inactive,inactive,inactive,inactive,–,inactive,inactive,–,–
CC[C@H]1OC(=O)[C@H](C)[C@@H](O[C@H]2C[C@@](C)(OC)[C@@H](O)[C@H](C)O2)[C@H](C)[C@@H](O[C@@H]2O[C@H](C)C[C@H](N(C)C)[C@H]2O)[C@](C)(O)C[C@@H](C)/C(=N\OCOCCOC)[C@H](C)[C@@H](O)[C@]1(C)O,inactive,inactive,inactive,inactive,inactive,–,–,–,–,–,–,inactive,inactive,–,inactive,–,–,inactive,–
CC(C)(Cc1c[nH]c2ccccc12)NCC(O)COc1ccccc1C#N (stereo unspecified),inactive,inactive,inactive,inactive,inactive,inactive,inactive,–,inactive,inactive,inactive,inactive,0.0067 µM (active),–,inactive,inactive,inactive,–,–
O=C(O)c1ccccc1-c1ccc(C(F)(F)F)cc1,inactive,inactive,inactive,inactive,inactive,inactive,inactive,inactive,inactive,inactive,inactive,inactive,inactive,inactive,–,inactive,inactive,–,–
CC(=O)OC(C)OC(=O)C(C)c1ccc(-c2ccccc2)c(F)c1 (stereo unspecified),inactive,inactive,inactive,inactive,inactive,inactive,inactive,inactive,inactive,inactive,inactive,–,inactive,inactive,inactive,–,–,–,–
CCOc1ccccc1OCC1CNCCO1 (stereo unspecified),inactive,inactive,inactive,inactive,inactive,inactive,inactive,–,–,inactive,inactive,inactive,–,–,–,inactive,inactive,–,inactive
COc1cc(C)cc(O)c1,inactive,inactive,inactive,inactive,inactive,inactive,inactive,inactive,inactive,inactive,inactive,inactive,inactive,inactive,inactive,inactive,–,–,–
